High-throughput results from PubChem.
MCF10A rereplic: A quantitative high throughput screen for small molecules that induce DNA re-replication in MCF 10a normal breast cells | 350,000 compounds, 2.9% hits | MCF 10A DNA re-replication, Hoechst nuclear intensity, 48 h | Potency, µM (doses to about 46.1 µM), for the others: top-dose activity, positive = re-replication, actives largely listed as activators | AID 624296, 2012; also: % of control where 0% means no effect; nearly all actives have a fitted effect of over 50% in size
KB-V1 MDR tox: qHTS assay for MDR1-selective chemotherapeutics: Primary screen using the drug-selected MDR subline cells KB-V1; Potency, µM (highest dose often 46.1 µM), most hits filed as cytotoxic; 400,000 compounds, 3.4% hits; KB-V1 MDR cells viability, CellTiter-Glo, 72 h; also: % is scaled to controls: 0 for no effect and ±100 for the full control effect; nearly all actives have a fitted effect of over 60% in size
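KB-V1 cells (P-gp-expressing MDR subline of KB-3-1) in phenol-red-free DMEM with 10% FBS were exposed to library compounds over a concentration series for 72 h at 37 degrees C. Viability read by CellTiter-Glo luminescence; concentration-effect curves fitted after normalization.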
SW480 rereplic: A quantitative high throughput screen for small molecules that induce DNA re-replication in SW480 colon adenocarcinoma cells. SW480 DNA re-replication, Hoechst DNA content imaging, 48 h. Potency, µM (doses to about 46.1 µM), for inactives: at the highest dose re-replication activation, usual class: activators. 340,000 compounds, 1.8% hits; also: % of control where 0% means no effect; nearly all actives have a fitted effect of over 55% in size
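Image-based read-out: total Hoechst fluorescence of nuclei (405 nm excitation, 500-530 nm emission), with hits raising the fraction of high-intensity nuclei. SW480 colon cells incubated 48 hr with compounds at 37 C.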
PINK1 expr mod: A Quantitative High throughput Screen to Identify Chemical Modulators of PINK1 Expression; PINK1 immunofluorescence, high-content cytometry, 24 h; Potency, µM (doses to about 76.6 µM), without a hit: at the top dose activation (PINK1 increase), most hits filed as activators; 410,000 compounds, 0.2% hits; active = well fitted activation curve with a large enough effect; inconclusive = small, poorly fitted or top-dose-only effect; cell line not stated here; also: % of control where 0% means no effect; nearly all actives have a fitted effect of over 65% in size
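Cells are seeded, rested 12 hours, then given compound at five concentrations or DMSO for 24 hours. After fixation, blocking and antibody staining, PINK1 amount and mitochondrial localization are scored; CCCP serves as control.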
KB-3-1 tox: qHTS assay for MDR1-selective chemotherapeutics: Primary screen using the parental adenocarcinoma cell KB-3-1 | KB-3-1 viability, CellTiter-Glo ATP luminescence, 72 h | Potency, µM (top dose mostly 46.1 µM), hits mostly cytotoxic | 400,000 compounds, 1.4% hits | AID 1347075, 2019; also: % is scaled to controls: 0 for no effect and ±100 for the full control effect; nearly all actives have a fitted effect of over 60% in size
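KB-3-1 cells, DMEM (no phenol red) + 10% FBS; compound by pin transfer, 72 h, 37 °C. Readout: CellTiter-Glo luminescence after 10 min. Data normalized, curve-fitted.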
The depositor's hits bear a star; ! = not confirmed by another sample; [ ] = remark or other dose. Only some compounds are listed: those with a hit (about 6.7% of all), similar ones and a draw of the others. Unless noted, calls follow the shape of the dose curve; as a rule, active = well fitted curve in the direction sought with a large enough effect; inconclusive = small, poorly fitted or top-dose-only effect, or another doubt; inactive = no such curve, though single readings can be large; an effect the other way counts as inactive or inconclusive. Potency is read from the fitted curve at half-maximal effect.

What do the screens show for `COc1ccc(NC(=O)c2oc3ccc(S(=O)(=O)N4CCCCC4)cc3c2C)cc1`?
KB-V1 MDR tox: 6.5µM*; PINK1 expr mod: 2%; KB-3-1 tox: inactive

Results for c1csc(-c2nn3c(C4COc5ccccc5O4)nnc3s2)c1 (stereo not drawn) ?
MCF10A rereplic: inconclusive; KB-V1 MDR tox: inconclusive; SW480 rereplic: 3.7µM*; PINK1 expr mod: 3%[38.3 µM]; KB-3-1 tox: inactive

What do the screens show for `O=C(C[n+]1cc(-c2ccc(Cl)cc2)n2c1CCCCC2)c1ccccc1`?
MCF10A rereplic: inconclusive; KB-V1 MDR tox: inactive; SW480 rereplic: -6%[9.22 µM]; PINK1 expr mod: 0%; KB-3-1 tox: inconclusive

What do the screens show for `CC1CC(C)(C)N(C(=O)CSc2ccc(-c3ccc(F)cc3)nn2)c2ccccc21` (stereo not drawn)?
MCF10A rereplic: 25%; KB-V1 MDR tox: 21µM*; SW480 rereplic: inconclusive; KB-3-1 tox: inactive

Results for COc1ccc(N(C(C)C(=O)N/N=C/c2ccc(OCC(C)C)cc2)S(C)(=O)=O)cc1 (stereo not drawn) ?
MCF10A rereplic: 19%; KB-V1 MDR tox: inconclusive; SW480 rereplic: 4.1µM*; PINK1 expr mod: 3%; KB-3-1 tox: inactive

Results for COc1cccc(-c2cc3nc(-c4ccccc4)cc(N4CCN(C(=O)c5ccoc5)CC4)n3n2)c1 ?
KB-V1 MDR tox: inconclusive; PINK1 expr mod: 1%; KB-3-1 tox: inconclusive

What do the screens show for `c1ccc(C2=NNC(=NCc3ccc4c(c3)OCO4)SC2)cc1`?
MCF10A rereplic: 16%; KB-V1 MDR tox: 23µM*; SW480 rereplic: 8%; PINK1 expr mod: 5%; KB-3-1 tox: inactive

What do the screens show for `COc1cc(C(=O)N2CCN(S(=O)(=O)c3cccc(F)c3)CC2)ccc1OCC(=O)N1CCOCC1`?
MCF10A rereplic: 2%; KB-V1 MDR tox: inactive; SW480 rereplic: 0%; PINK1 expr mod: 2%; KB-3-1 tox: inactive

What do the screens show for `CCCCN1C(=O)C(CC(=O)NC2CCCCC2)CC(C(=O)N2CCCCCC2)=C1C` (stereo not drawn)?
KB-V1 MDR tox: inactive

Results for CC[C@]12c3[nH]c4ccc(Cl)cc4c3CCN1C(=O)[C@@H](CC(=O)NCC13CC4CC(CC(C4)C1)C3)C[C@@H]2C(=O)N1CCN(C(=O)c2ccco2)CC1 ?
MCF10A rereplic: 21µM*; KB-V1 MDR tox: inconclusive; SW480 rereplic: inconclusive; PINK1 expr mod: 18%; KB-3-1 tox: inconclusive

How did N#CC(=C1C=CC(=NO)C(Cl)=C1)c1ccccc1 do in these assays?
KB-V1 MDR tox: inconclusive; PINK1 expr mod: 4%; KB-3-1 tox: 6.5µM*

What do the screens show for `CCN(CC)c1cc(C)c2cc(NC(=O)/C=C/c3ccccc3Cl)ccc2n1`?
KB-V1 MDR tox: inactive; PINK1 expr mod: 1%; KB-3-1 tox: 13µM*

How did COc1ccc(NC(=O)CCCSc2ccccc2)cc1S(N)(=O)=O do in these assays?
MCF10A rereplic: 2%; KB-V1 MDR tox: inactive; SW480 rereplic: 0%; PINK1 expr mod: 1%; KB-3-1 tox: inactive

How did CCNC(=O)CC1C(=O)N(C)C(=S)N1NC(=O)c1ccc(Cl)cc1 (stereo not drawn) do in these assays?
MCF10A rereplic: 4%; KB-V1 MDR tox: inactive; SW480 rereplic: 0%; PINK1 expr mod: -3%; KB-3-1 tox: inactive

How did CCOC(=O)c1oc2ccccc2c1CN1CC(C)OC(C)C1 (stereo not drawn) do in these assays?
MCF10A rereplic: 0%; KB-V1 MDR tox: inactive; SW480 rereplic: 1%; PINK1 expr mod: 2%; KB-3-1 tox: inactive

Results for CC(C)N1CCN(S(=O)(=O)c2ccccc2)c2ccccc21 ?
MCF10A rereplic: inconclusive; KB-V1 MDR tox: inconclusive; SW480 rereplic: inconclusive; PINK1 expr mod: 7%; KB-3-1 tox: inactive

How did COC(=O)c1c[nH]n2c(=O)c(Cl)c(C)nc12 do in these assays?
MCF10A rereplic: inconclusive; KB-V1 MDR tox: inactive; SW480 rereplic: -4%; PINK1 expr mod: 0%; KB-3-1 tox: inactive

What do the screens show for `Cc1ccc(NC(=O)Cn2nc(C)c(S(=O)(=O)N(C)C)c2C)cc1C`?
MCF10A rereplic: 5%; KB-V1 MDR tox: 23µM*; SW480 rereplic: 1%; PINK1 expr mod: -2%; KB-3-1 tox: inactive

How did COC(=O)c1ccc(OCC2c3cc(OC)c(OC)cc3CCN2C(=O)c2ccc(F)cc2)cc1 (stereo not drawn) do in these assays?
KB-V1 MDR tox: inconclusive; PINK1 expr mod: inconclusive; KB-3-1 tox: inactive

Results for CN(C(=O)c1cccc(NC(=O)Cc2ccc(NC(=O)C3CCCN(C(=O)C4CCC4)C3)cc2)c1)C1CCC1 (stereo not drawn) ?
MCF10A rereplic: -2%; KB-V1 MDR tox: inactive; SW480 rereplic: -5%; PINK1 expr mod: 0%; KB-3-1 tox: inactive

Results for C=CCNC(=S)N/N=C/c1ccc(-c2ccc(OC)cc2)o1 ?
MCF10A rereplic: 21µM*; KB-V1 MDR tox: 7.3µM*; SW480 rereplic: inconclusive; PINK1 expr mod: -2%; KB-3-1 tox: inconclusive

How did CC(=O)Nc1cccc(NC(=O)CSc2ccc(-c3ccccn3)nn2)c1 do in these assays?
MCF10A rereplic: inconclusive; KB-V1 MDR tox: inconclusive; SW480 rereplic: inconclusive; PINK1 expr mod: -2%; KB-3-1 tox: inactive

Results for Cc1ccc(Nc2c3c(nc4ccccc24)CCC3)cc1F ?
KB-V1 MDR tox: inactive; PINK1 expr mod: inconclusive; KB-3-1 tox: 21µM*

Results for CC(=O)NC(c1cccc([N+](=O)[O-])c1)c1ccc2cccnc2c1O (stereo not drawn) ?
MCF10A rereplic: 15µM*; KB-V1 MDR tox: inconclusive; SW480 rereplic: inconclusive; PINK1 expr mod: 3%; KB-3-1 tox: 3.7µM*

What do the screens show for `Cc1ccc(C)c(S(=O)(=O)N2CCCCC2CCNC(=O)C(=O)NCc2cccnc2)c1` (stereo not drawn)?
MCF10A rereplic: 11%; KB-V1 MDR tox: inconclusive; SW480 rereplic: inconclusive; PINK1 expr mod: 3%; KB-3-1 tox: inactive

How did CC(C(=O)NCC1CCCO1)N(C(=O)c1snc(C(N)=O)c1N)c1cccc(F)c1 (stereo not drawn) do in these assays?
MCF10A rereplic: -6%; KB-V1 MDR tox: 12µM*; SW480 rereplic: -2%; PINK1 expr mod: 0%[38.3 µM]; KB-3-1 tox: inactive

Results for O=C(Nc1ccccc1)[C@@H]1CCCN1S(=O)(=O)c1ccc(Cl)cc1 ?
MCF10A rereplic: 7%; KB-V1 MDR tox: inactive; SW480 rereplic: -3%; PINK1 expr mod: 2%; KB-3-1 tox: inconclusive

How did CCSc1nc2sc3c(c2c(=O)n1-c1ccccc1)CCN(C(C)C)C3 do in these assays?
MCF10A rereplic: 18µM*; KB-V1 MDR tox: inactive; SW480 rereplic: -1%; PINK1 expr mod: 3%; KB-3-1 tox: inactive

How did CCC(C)(C)NC(=O)C(c1ccco1)N(C(=O)c1csnn1)c1cccc(F)c1 (stereo not drawn) do in these assays?
MCF10A rereplic: 18%; KB-V1 MDR tox: 16µM*; SW480 rereplic: 7%; PINK1 expr mod: 0%[38.3 µM]; KB-3-1 tox: inactive

How did O=C(CN1CCN(CCC(=O)Nc2ccccc2F)CC1)Nc1ccc(F)cc1 do in these assays?
MCF10A rereplic: 26%; KB-V1 MDR tox: inactive; SW480 rereplic: -4%; PINK1 expr mod: 0%; KB-3-1 tox: inactive
